HGIII-sPLA2 inh = Inhibits HGIII-sPLA2 liposome hydrolysis, primary screen | inhibition, % at 12.2 µM | QFRET BODIPY PC-A2 liposome hydrolysis, fluorescence | Q9NZ20 | actives 0.56% (n = 370,000);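 active = inhibition above mean plus 3 SD of compounds lying within the high and low control bounds, cut at about 19% in these data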;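 note: 0% = median of test compound wells and 100% = no enzyme DMSO wells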
Fh CTSL1 inh = blocks F. hepatica cathepsin L1 in PFM18AAP counter-screen; recombinant F. hepatica cathepsin L1, Z-Leu-Arg-MCA fluorescence; inhibition, % at 5.96 µM; actives 0.49% (n = 300,000); AID 1906;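 active = inhibition above the mean of all tested compounds plus 3 SD, set per screening campaign, cut at about 17% in these data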;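 note: 0% = plate median of test compound wells and 100% = 1 µM Z-Phe-Ala-diazomethylketone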
A3G deaminase = APOBEC3G (human) deaminase inhibition; actives 0.28% (n = 330,000); inhibition, % at 20 µM; recombinant A3G, ssDNA deamination FAM/TAMRA fluorescence;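 active = inhibition of at least 40% at 20 µM, with no more than 30% in the related APOBEC3A deaminase screen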;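 note: plate controls were DMSO wells with A3G for no effect and wells lacking A3G enzyme for full effect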
Target sequence (Q9HC16 whole entry, looked up): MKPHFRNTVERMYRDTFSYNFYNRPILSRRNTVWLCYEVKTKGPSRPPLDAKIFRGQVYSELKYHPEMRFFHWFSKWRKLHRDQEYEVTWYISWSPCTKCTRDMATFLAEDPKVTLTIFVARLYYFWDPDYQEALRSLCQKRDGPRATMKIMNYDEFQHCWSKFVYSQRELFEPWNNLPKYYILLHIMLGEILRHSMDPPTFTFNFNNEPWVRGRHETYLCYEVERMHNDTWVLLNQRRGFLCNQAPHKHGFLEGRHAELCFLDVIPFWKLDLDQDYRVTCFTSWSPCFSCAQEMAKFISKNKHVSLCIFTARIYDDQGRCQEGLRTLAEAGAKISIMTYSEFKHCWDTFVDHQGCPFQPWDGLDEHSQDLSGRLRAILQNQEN
NALP1 inh = inhibitors of NALP1 inflammasome in yeast; S. cerevisiae NALP1/ASC/caspase-1 growth, X-gal OD620, 72 h; inhibition, % at 10 µM; AID 2071; actives 0.61% (n = 280,000); in the data active = inhibition mostly above about 24%, no sharp cut-off; inactive = mostly below about 32%
APOBEC3A inh = inhibitors of human APOBEC3A DNA deaminase; P31941; recombinant A3A, FAM/TAMRA ssDNA deamination fluorescence; inhibition, % at 20 µM; actives 0.41% (n = 330,000);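 active = at least 40% inhibition at 20 µM here, with at most 30% in a related deaminase screen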;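 note: plate controls were A3A with DMSO for no effect and wells lacking A3A enzyme for full effect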
Target sequence (P31941 whole entry, looked up): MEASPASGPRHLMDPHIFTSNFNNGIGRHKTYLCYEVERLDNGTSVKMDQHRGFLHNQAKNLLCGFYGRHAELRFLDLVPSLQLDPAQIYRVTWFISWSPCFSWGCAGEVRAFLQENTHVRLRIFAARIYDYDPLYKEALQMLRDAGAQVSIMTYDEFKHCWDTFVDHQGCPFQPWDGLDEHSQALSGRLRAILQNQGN
sPLA2 confirm = human GIII-sPLA2 inhibition, confirmation. shares compounds with HGIII-sPLA2 inh. actives 34% (n = 2,000). recombinant hGIII-sPLA2, BODIPY PC-A2 QFRET fluorescence. inhibition, % at 12.2 µM;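 active = mean inhibition across triplicates above the hit cutoff set in the earlier primary screen, cut at about 19% in these data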;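 note: 0% = enzyme with DMSO and 100% = DMSO wells lacking enzyme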
535nm interf = optically interferes with 535nm fluorescence in sPLA2 counter-screen; shares compounds with HGIII-sPLA2 inh; BODIPY FL product fluorescence interference, QFRET; inhibition, % at 12.2 µM; actives 8.5% (n = 2,000); AID 743282;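 active = average inhibition above the solvent-only control mean plus 3 SD, cut at about 6% in these data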;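 note: 0% = DMSO with substrate plus product and 100% = DMSO with substrate alone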
535nm interf DR = 535nm optical interference dose response, HGIII-sPLA2 counter-screen; shares compounds with HGIII-sPLA2 inh; BODIPY FL product fluorescence interference, cell-free; IC50, µM; 240 tested, under 10 active; AID 743455;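 active = IC50 at or below 10 µM; inactive = IC50 above 10 µM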
Starred values were filed as active, the others as inactive; · = no result given. Compounds with a hit are over-represented: about 2% of the library has one in this group of screens.

SMILES	HGIII-sPLA2 inh	Fh CTSL1 inh	A3G deaminase	NALP1 inh	APOBEC3A inh	sPLA2 confirm	535nm interf	others
Cc1nnsc1C(=O)N/N=C/c1ccc2ccccc2c1O	38*	0	-5	5	0	21*	2
CC(C)(C)NC(=S)NNC(=O)c1ccncc1	23*	-1	1	18	-2	7	-5
CN=c1scc(-c2ccccc2F)n1/N=C/c1ccc[nH]1	35*	4	-6	6	-4	29*	3	535nm interf DR=>122
COc1cccc(/C=C2\CC3(OC(=O)c4ccco4)CCCN2C3)c1 (centres undefined)	0	·	·	·	·	·	·
COc1ccccc1C(=O)Nc1cc(Cl)ccc1O	-7	2	-8	22	-2	·	·
CC(COc1ccc(F)cc1)CN1CCC(C(O)(c2ccccc2)c2ccccc2)CC1 (centres undefined)	-11	·	·	·	·	·	·
CC(C)(C)c1csc(NNC(=O)c2ccc(Br)cc2)n1	47*	-6	0	-18	1	49*	5	535nm interf DR=>122
CCOC(=O)[C@]12CCCC=C1N(Cc1ccc(OC)cc1)C(=O)[C@@H]2CC(=O)N1CCN(C(=O)C2CC2)CC1	-2	·	·	·	·	·	·
O=C(Nc1ccc(C(O)(C(F)(F)F)C(F)(F)F)cc1)c1ccc(F)cc1F	-12	·	·	·	·	·	·
O=C(NNC(=S)NC(=O)c1ccccc1[N+](=O)[O-])c1ccccc1[N+](=O)[O-]	23*	2	3	-5	-2	24*	0
NS(=O)(=O)c1cccc(NC(=O)c2cccs2)c1	21*	-5	-4	·	2	3	-4
COc1ccccc1OCCCCN1CCN(c2ccccc2OC)CC1	-3	1	-7	47	-2	·	·
O=C(Nc1ccc(-c2noc(-c3ccccc3F)n2)cc1)c1cccs1	21*	2	-6	30	-4	-6	-3
CCOc1ccc(CCNC(=O)c2cc(-c3ccccc3)c(N3CCOCC3)s2)cc1OC	-3	·	·	·	·	·	·
COC(=O)C[C@H]1CC[C@@H]2[C@@H](COc3ccc(NC(=O)c4ccno4)cc3C(=O)N2C)O1	20*	·	·	·	·	5	-3
CN[C@H]1C[C@H]2c3[nH]c4cccc(-c5cccc(F)c5)c4c3CCN2C(=O)[C@H]1[C@H](C)O	7	·	·	·	·	·	·
CCOC(=O)Cc1nc(N2CCCN(C(C)=O)CC2)c2c(C)c(C(=O)OCC)sc2n1	4	·	·	·	·	·	·
CN(C1=C(NC(=O)c2ccc(Cl)cc2)C(=O)c2ccccc2C1=O)c1ccccc1	44*	-1	3	34	0	49*	7.6*
Cc1cc(Br)cc(C)c1NC(=O)c1ccccc1[N+](=O)[O-]	21*	0	-2	33	1	4	-7
COc1ccccc1NC(=S)NC(C)C(c1cccs1)N1CCOCC1 (centres undefined)	25*	-4	-2	·	1	8	-11
CC1CCN(C(=O)COC(=O)c2cc(Cl)c3c(c2)OCO3)CC1	12	·	-1	·	5	·	·
CCCOc1ccc(C(=O)NC(=S)Nc2nc3ccccc3s2)cc1	26*	0	-1	10	-1	2	-2
Cc1cc(C)c(S(=O)(=O)n2nc(C)c(Br)c2C)c(C)c1	19*	-1	-6	24	-6	3	-1
C=CCN1C(=O)[C@@H](CC(=O)N2CCN(C(=O)C3CC3)CC2)[C@]2(C(=O)OCC)CCCCC/C=C/12	5	·	·	·	·	·	·
CCCCCCCCN1C(=O)[C@@H](CC(=O)N2CCCCC2)C[C@@]2(C(=O)OC)C1=C[C@H](C(C)C)O[C@@H]2C1CC1	-4	·	·	·	·	·	·
SMILES	HGIII-sPLA2 inh	Fh CTSL1 inh	A3G deaminase	NALP1 inh	APOBEC3A inh	sPLA2 confirm	535nm interf	others
CCN(CC)C(=O)CSc1nc2c(sc(=S)n2-c2ccccc2)c(=O)n1-c1ccccc1OC	-3	·	-11	-1	-3	·	·
CC1CCN(c2c([N+](=O)[O-])c(=O)oc3ccccc23)CC1	21*	0	-3	29	1	4	-1
COC(=O)c1ccc(NCc2cc(O)ccc2O)cc1O	17	·	·	·	·	·	·
COc1ccc(-n2c(SCC(=O)Nc3ccc(S(=O)(=O)Nc4nccs4)cc3)nnc2-c2ccccc2)cc1	-46	·	·	·	·	·	·
O=C(NCCc1c[nH]c2ccccc12)OCc1cn(Cc2cccc(F)c2F)nn1	-64	·	·	·	·	·	·
NNC(=S)NCc1ccc2c(c1)OCO2	20*	1	-8	105*	0	10	-6
O=C(NNC(=S)Nc1ccc(Cl)c(Cl)c1)c1ccccn1	32*	4	-8	9	-3	42*	6.5*
O=C(Nc1csnn1)c1csnn1	20*	5	-4	23	1	2	-6
CCSc1nc2sc3c(c2c(=O)n1C1CCCCC1)CCN(C)C3	-5	·	·	6	·	·	·
O=c1[nH]c2cc(Br)c(Br)nc2[nH]1	-3	·	·	·	·	·	·
Cc1cc2nc(/N=C(\N)NC(=O)N3c4ccccc4Sc4ccccc43)nc(C)c2cc1C	21*	-2	·	39	·	2	0
O=C(O)/C=C/C(=O)Nc1ccc(C2(c3ccc(NC(=O)/C=C/C(=O)O)cc3)c3ccccc3-c3ccccc32)cc1	22*	0	-2	2	-1	-12	-4
Cc1onc(-c2ccccc2)c1C(=O)NC(=S)NNC(=O)c1ccccc1O	42*	4	-12	29	-4	34*	1	535nm interf DR=>122
C[C@@H]1COc2cc(Br)ccc2S(=O)(=O)N1Cc1cn(CC2CCCCC2)nn1	2	·	·	·	·	·	·
COC(=O)[C@]1(C#N)CC(=O)N(c2ccccc2)[C@@H]1c1ccccc1	-1	·	·	·	·	·	·
CC(C)C(OC(=O)c1cccs1)C(=O)NCc1ccco1 (centres undefined)	2	-4	-1	17	1	·	·
CCCCC(=O)Oc1cc(C)[nH]c(=O)c1[N+](=O)[O-]	21*	3	-9	6	-2	1	-5
CCOC(=O)c1sc(NC(=O)CSc2nc(-c3ccco3)cc(C(F)(F)F)n2)c(C(=O)OC)c1C	3	-2	-1	3	-2	·	·
Cc1ccccc1NC(=O)c1c(C)[nH]c(=S)c(C#N)c1-c1ccco1	20*	0	4	24	0	20*	2
CCOC(=O)N1CCN(S(=O)(=O)c2ccc(C(=O)NNc3nc4c(C)cc(C)cc4s3)cc2)CC1	60*	1	-3	27	-5	45*	-3	535nm interf DR=>122
CC(C)C(=O)N1CC[C@H]2[C@H](CCCN2Cc2ccc(F)cc2)C1	22*	·	·	·	·	-4	-9
COc1ccc(NC(=S)N2CCN(c3ccccc3)CC2)c(OC)c1	7	3	2	-13	-1	·	·

Bioassay records: PubChem, several laboratories
